From PubChem BioAssay
RXFP1 antag – RXFP1 (human) relaxin receptor antagonism; Q9HBX9; HEK293-RXFP1, relaxin-stimulated cAMP HTRF, 30 min; hits give low values; activity change, negative = inhibition, % at 57.5 µM; 0.59% of 350,000 active;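 active = activity change of -60% or lower, but not beyond a set lower limit; inconclusive = change between -60% and -40%, or beyond the set limit; inactive = change above -40%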; also: % is scaled to controls: 0 for no effect and ±100 for the full control effect
Target sequence (Q9HBX9 whole entry, looked up): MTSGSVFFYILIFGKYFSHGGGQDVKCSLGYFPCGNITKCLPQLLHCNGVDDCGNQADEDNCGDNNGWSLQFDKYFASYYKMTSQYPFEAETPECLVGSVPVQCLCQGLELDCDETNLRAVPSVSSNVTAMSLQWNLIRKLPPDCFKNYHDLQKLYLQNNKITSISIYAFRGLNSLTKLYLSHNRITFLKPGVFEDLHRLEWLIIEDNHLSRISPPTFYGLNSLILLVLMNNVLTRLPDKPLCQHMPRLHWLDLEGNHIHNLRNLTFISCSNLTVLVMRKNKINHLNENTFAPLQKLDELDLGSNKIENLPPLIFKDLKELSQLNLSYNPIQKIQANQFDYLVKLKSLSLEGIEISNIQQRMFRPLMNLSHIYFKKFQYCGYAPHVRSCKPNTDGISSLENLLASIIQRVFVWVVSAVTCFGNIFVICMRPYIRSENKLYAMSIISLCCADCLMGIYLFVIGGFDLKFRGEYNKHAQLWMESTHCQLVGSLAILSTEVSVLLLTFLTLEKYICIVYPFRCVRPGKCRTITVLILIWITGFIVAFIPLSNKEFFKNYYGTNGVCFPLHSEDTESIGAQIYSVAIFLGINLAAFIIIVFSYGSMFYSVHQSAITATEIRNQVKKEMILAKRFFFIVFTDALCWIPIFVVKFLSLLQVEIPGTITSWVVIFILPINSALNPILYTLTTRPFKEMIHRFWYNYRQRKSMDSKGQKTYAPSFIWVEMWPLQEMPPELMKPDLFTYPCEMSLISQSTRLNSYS
RXFP1 agonist – RXFP1 (human) receptor agonism | Potency, µM (titrated, usually from 57.5 µM), for inactives: at the top dose activation, most hits filed as activators | 0.3% of 370,000 active | HEK293T-RXFP1 cAMP TR-FRET, 30 min; response scale: percent of porcine relaxin response, buffer zero; active = well fitted activation curve with a large enough effect; inconclusive = small, poorly fitted or top-dose-only effect; also: potency is read from the fitted curve at half-maximal effect; % is scaled to controls: 0 for no effect and ±100 for the full control effect; nearly all actives have a fitted effect of over 60% in size
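Agonist response is measured as cAMP accumulation in an RXFP1-transfected HEK293T line under PDE4 inhibition. Values are scaled between buffer-only and 29 nM porcine relaxin, and EC50s come from standard Hill equation fits.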
gsp ag – agonists of gsp mutant (McCune-Albright syndrome); gsp mutant cells, cAMP HTRF, 30 min; Potency, µM (highest dose often 76.9 µM), for the others: at the top dose activation (cAMP increase), usual class: activators; 0.13% of 340,000 active; active = well fitted activation curve with a large enough effect; inconclusive = small, poorly fitted or top-dose-only effect, or another doubt; inactive = no such curve, though single readings can be large or run the other way; cell line not stated here;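 also: phosphodiesterase inhibitor Ro 20-1724 added with compounds to block cAMP breakdown; potency is read from the fitted curve at half-maximal effect; nearly all actives have a fitted effect of over 60% in size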
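Cells stably selected in G418 were plated at 2000/well, grown 16-24 hr, then given compounds in DMSO with the PDE inhibitor […] (300 uM solution added) for 30 min at 37C; cAMP was read by HTRF.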
Akt phos inh – blocks phosphorylation of Akt; Neuro2A IGF-stimulated pAkt S473 HTRF, 20 min; hits give low values; AID 651550; activity change, % for hits at 50 µM; 0.32% of 360,000 active; in the data active = activity change below about -80%; inconclusive = mostly about -51% to -80%; also: % is scaled to controls: 0 for no effect and ±100 for the full control effect
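Single-point screen (50 µM final compound) in Neuro2A cells stimulated 20 min with 6 nM IGF at 37 deg C. After lysis, Ser473-phosphorylated Akt read by HTRF (ex 330 nm, em 615/665 nm) as the 665/615 ratio.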
gsp antagonist – antagonizes gsp, the McCune-Albright syndrome mutation. gsp-mutant cells, cAMP HTRF, 30 min. Potency, µM (series often up to 76.9 µM), inactives show at the top dose activity change, negative = inhibition, usual class: inhibitors. 0.4% of 340,000 active. AID 624288; calls by dose curve; cell line not stated here;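 also: intracellular cAMP measured with PDE inhibitor Ro 20-1724 present during compound exposure; potency is read from the fitted curve at half-maximal effect; % is scaled to controls: 0 for no effect and ±100 for the full control effect; nearly all actives have a fitted effect of over 65% in size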
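G418-selected cells were plated in DMEM/10% FBS for 16-24 h at 37C, then treated with compounds plus the PDE inhibitor […] (300 uM solution added) for 30 min at 37C. Intracellular cAMP was measured by HTRF after 30 min lysis at room temperature.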
The depositor's hits bear a star; i = inactive; ? = inconclusive; nt = not tested or not shown; [ ] = another dose, or the depositor's remark. Most compounds without a hit are left out; they make up all but 1.2% or so of the library.

SMILES | RXFP1 antag | RXFP1 agonist | gsp ag | Akt phos inh | gsp antagonist
O=C(NCCN1CCOCC1)c1ccc(F)cc1 | -1.2 | -1.7% | 2.3% | -101.0%* | 8.4%
COCCNC(=O)c1ccc2c(=O)n(CCc3ccccc3)c(SCC(=O)CC(=O)OC)nc2c1 | nt | 2.4% | nt | nt | nt
CCc1ccc(-c2nc(CN3CCCC(C(=O)N4CCN(c5cc(Cl)ccc5C)CC4)C3)c(C)o2)cc1 (configuration not stated) | nt | 0.7% | nt | nt | nt
Cc1ccc(C(=O)NNc2cc(N3CCCC3)nc(N3CCCC3)n2)cc1 | -62.3* | -0.1% | 6.8% | i | 2.7%
CCc1ccc(C(=O)c2cn(CC(=O)Nc3ccc4c(c3)OCO4)c3ccc(CC)cc3c2=O)cc1 | nt | 19.2% | nt | nt | nt
COc1ccc(CCNC(=O)c2ccc(CS(=O)(=O)c3ccc(Cl)cc3)o2)cc1OC | 5.6 | -2.3% | -21.1% | i | 39.8µM*
CCNC(=S)NNC(=O)c1cc(-c2cccc(OC)c2)nc2ccccc12 | 17.9 | 5.0% | -35.4% | i | 4.6%
CCOc1cc(CNCCO)cc(Br)c1OCc1ccccc1Cl | -74.1* | -0.6% | -0.8% | i | 9.9%
COc1ccc(CN2CCN(c3ccc(F)cc3)CC2)c(OC)c1OC | nt | -4.9% | 13.1% | i | -1.6%
Cc1ccc(NS(=O)(=O)c2ccc(-c3cc(C)no3)cc2)c(Br)c1 | 11.5 | -0.1% | nt | nt | nt
COc1cccc(CC(=O)Nc2sc3c(c2C(N)=O)CCCC3)c1 | 14.6 | ? | 35.5µM* | i | -3.1%
CCN(C(=O)Cn1ncc2c1-c1cc(C)ccc1OC2)c1cc(Cl)ccc1OC | nt | 4.3% | nt | nt | nt
Clc1ccc(C2=NNC(=NCc3ccccc3)SC2)cc1 | -16.4 | -0.5% | 12.3%[15.4 µM] | i | 7.08µM*
O=C(Cn1[nH]c(=O)c2ccccc2c1=O)Nc1ccc(-c2nnc3n2CCCCC3)cc1 | -2.5 | 2.9% | 3.8% | i | 7.3%
NS(=O)(=O)c1ccc(-c2ccc(/C=C3\C(=O)Nc4ccccc43)o2)cc1 | nt | 0.6% | nt | nt | nt
O=S(Cc1cc(Sc2ccccc2)nc(-c2ccccc2)n1)c1ccccc1 (configuration not stated) | -5.1 | -0.9% | 1.9% | i | 2.0%
Cc1cc(C)cc(Nc2cc(C(=O)NCc3ccccc3)c3ccccc3n2)c1 | nt | 10.9% | nt | nt | nt
COc1ccc(CCC(=O)NCCc2csc(-c3cccc(F)c3)n2)cc1 | -13.6 | 1.3% | nt | nt | nt
COc1cccc(-c2ccc(C#N)c(SCC(=O)NCc3ccco3)n2)c1 | -4.5 | 35.5µM* | ? | i | -19.8%
O=S(=O)(c1cccs1)N1CCN(C/C=C/c2ccccc2)CC1 | -5.9 | 1.4% | -31.8% | -118.1%* | -7.8%
CC(Oc1ccccc1)C(=O)N=Nc1c(O)[nH]c2ccc([N+](=O)[O-])cc12 (configuration not stated) | -83.8* | 1.1% | -34.7% | i | -12.0%
Cc1ccc(NC(=O)c2ccc3c(SCC(=O)O)c4c(nc3c2)CCCC4)c(Br)c1 | 19.5 | 11.2% | 12.6µM* | i | -22.4%
Cc1ccc(C)c(N2CCN(C(=O)C3CCN(c4nc5ccc(C)cc5[nH]4)CC3)CC2)c1 | -69.2* | 3.9% | nt | nt | nt
CC(=O)c1c(C)nc(C)nc1NC(=O)C(C)C | 0.3 | 0.9% | -3.7% | -124.3%* | 12.6%
COc1ccc(-c2cc(-c3cccs3)c(C#N)c(SCC(=O)NCc3ccco3)n2)cc1 | -9.5 | 9.8% | -30.2% | i | -9.7%
SMILES | RXFP1 antag | RXFP1 agonist | gsp ag | Akt phos inh | gsp antagonist
CC(=O)Nc1ccc(S(=O)(=O)N2CCC(n3cnc4cc(F)ccc43)CC2)cc1 | -7.0 | 3.2% | 1.1% | -106.3%* | 5.4%
COc1ccccc1CNC(=O)COCc1cc(-c2cccs2)on1 | -24.7 | -0.4% | nt | nt | nt
Cc1cc(C)cc(NC(=O)CN(C)S(=O)(=O)c2cnc[nH]2)c1 | -4.5 | 0.9% | -25.4% | -116.1%* | 1.4%
O=c1oc2ccccc2c(Nc2ccc(F)cc2)c1[N+](=O)[O-] | -0.3 | 0.5% | -26.2% | i | ?
COc1ccc(CCC(=O)NCc2ccccc2OC)cc1 | 12.0 | 3.3% | ? | i | 3.16µM*
Cc1nc(Nc2ccc(Cl)c(Cl)c2)sc1C(=O)Nc1ccccc1 | -20.0 | 5.1% | 2.3% | i | 50.1µM*
CC(O)CNCCCOc1ccc(Cl)cc1C(C)(C)C (configuration not stated) | -61.5* | -0.7% | -21.6%[15.4 µM] | i | 0.9%
Cc1ccc(CN(C)CC(=O)Nc2ccc3c(c2)CCC3)cc1 | -64.2* | -0.2% | 25.8% | i | -5.2%
CCOc1cc(CNCCCN2CCOCC2)cc(Br)c1OCc1ccccc1Cl | -91.8* | 3.2% | 20.3% | i | 15.8%
O=C(CCCl)NCc1ccccc1 | 21.4 | nt | nt | nt | nt
CC(C)C[C@@H]1[C@H](c2ccccc2)OC(=O)N1CCCN1CCCCCC1 | -12.8 | nt | nt | nt | nt
Cc1ccc(C)n1-c1ccc(C(=O)NN)cc1 | -71.3* | -0.8% | 13.9%[15.4 µM] | i | 16.1%
CCOc1ccccc1NC(=O)Cn1c(=O)n(Cc2ccc(OC)cc2)c(=O)c2oc3ccccc3c21 | 7.9 | -2.4% | nt | nt | nt
O=C(CCc1nc2ccccc2c(=O)[nH]1)N1CCN(C/C=C/c2ccccc2)CC1 | -18.3 | 3.2% | 3.3% | i | 22.4µM*
Clc1ccc(C(Cn2ccnc2)OCc2ccc(Sc3ccccc3)cc2)c(Cl)c1 (configuration not stated) | -9.3 | nt | nt | nt | nt
CCCCCC=CCC=CCCCCCCCC(=O)OCC | -30.4 | nt | nt | nt | nt
Cc1cccc(N2CCN(C(=O)CCCSc3nc4ccccc4[nH]3)CC2)c1C | -28.7 | 2.1% | -2.8% | i | 44.7µM*
Cc1cccc(C)c1NC(=O)c1cc2c(=O)c3ccccc3oc2nc1C(F)(F)F | 0.0 | -0.7% | 2.2% | i | 9.8%
O=C(NN1CCCC1)NS(=O)(=O)c1ccc(Cl)cc1 | 10.0 | nt | nt | nt | nt
COC(=O)c1c(C)c2c(C)cc3ccccn3c-2c1C(=O)OC | -13.2 | 0.9% | -7.2% | -104.2%* | -7.0%
C=CCNCCOCCOc1ccc(Cl)cc1C(C)(C)C | -15.1 | -0.2% | ? | i | 6.7%
O=C(CN1C(=O)C(=O)N(Cc2ccco2)C1=O)c1c[nH]c2ccccc12 | 10.1 | 0.1% | 27.6% | i | 3.1%
CCOc1ccc(-c2nnc(N3CCCCC3)c3ccccc23)cc1 | -31.9 | -0.8% | -28.6% | i | 50.1µM*
